# PubChem BioAssay
# Active and inactive are the calls of the source.
# What was measured:
# [1] = E. coli DRC41 culture turbidity changes, primary screen, E. coli filamentation inducer project, strain DRC41, OD650, 48 h (AID 1152);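 also: E. coli MC1000 strain DRC41 lacking acrAB efflux pump and sulA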; settings: E. coli DRC41 (acrAB sulA), higher = more signal, called active from +8 up or from −8 down
# [2] = small-molecule binders of probe aLefty1, primary screen, biochemical, small-molecule microarray, 635/667 nm fluorescence (AID 1153); settings: higher = more signal;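 also: score merges spot fluorescence with signal-to-noise ratio from the scanned slide images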
# [3] = PSAC antagonists in infected red cells, primary screen, cell-based, P. falciparum Indochina, OD700, 1 h (AID 1154); settings: P. falciparum Indochina infected RBC osmotic lysis, higher = more signal, called active from +8 up or from −8 down
# [4] = PSAC antagonists in infected red cells, primary screen, cell-based, P. falciparum Indochina, OD700, 2 h (AID 1155);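 also: lysis reports solute entry through the parasite surface anion channel PSAC; channel blockers reduce lysis of infected cells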; settings: P. falciparum Indochina infected erythrocytes, osmotic lysis OD700; higher = more signal, called active from +8 up or from −8 down
# [5] = osmotic lysis modulators in infected erythrocytes, primary screen, PSAC antagonist project, cell-based, P. falciparum Indochina, OD700, 3 h (AID 1156); settings: higher = more signal, called active from +8 up or from −8 down
# [6] = PSAC antagonists in infected red cells, primary screen, cell-based, P. falciparum Indochina, OD700, 18 h (AID 1157); settings: P. falciparum Indochina infected erythrocytes, osmotic lysis OD700, 18 h; higher = more signal, called active from +8 up or from −8 down
# [7] = modulators of S6 phosphorylation in cells, primary screen, cell-based, A549, cytoblot, luminescence, serum-stimulated (AID 1158); settings: A549 phospho-S6 cytoblot, 5 h, higher = more signal;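 also: serum-stimulated A549 lung adenocarcinoma cells; signal is phosphorylated S6 detected by cytoblot immunostaining with HRP secondary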
# [8] = molecular target: NADPH oxidase 2 (Homo sapiens) (UniProt P04839); experiment: NOX2-dependent H2O2 signal modulators, primary screen, NOX inhibitor project, cell-based, HEK293-NOX2, PMA-stimulated, Amplex Red fluorescence (AID 1159); settings: 45 min, higher = more signal, called active from +8 up or from −8 down; also: test concentration not given here
# [9] = molecular target: NADPH oxidase 4 (Homo sapiens) (UniProt Q9NPH5); experiment: NOX4-dependent H2O2 signal modulators, primary screen, NOX inhibitor project, cell-based, HEK293-NOX4, tetracycline-induced, Amplex Red fluorescence (AID 1160); settings: 45 min, higher = more signal, called active from +8 up or from −8 down
# [10] = molecular target: NADPH oxidase 5 (Homo sapiens) (UniProt Q96PH1); experiment: NOX5-dependent H2O2 signal modulators, primary screen, NOX inhibitor project, cell-based, HEK293-NOX5, Amplex Red fluorescence (AID 1161); settings: HEK293-NOX5, ionomycin, 45 min, higher = more signal
# [11] = A549 cell viability effects, profiling panel, calcein-AM fluorescence, 48 h, basal (AID 1162); settings: higher = more signal; also: test concentration not given here
# [12] = adipocyte viability effects, profiling panel, cell-based, 3T3-L1 adipocytes, calcein-AM fluorescence, 48 h, basal (AID 1163); settings: 3T3-L1 adipocytes viability, higher = more signal; also: test concentration not given here
# [13] = HepG2 cell viability effects, profiling panel, calcein-AM fluorescence, 48 h, basal (AID 1164); settings: higher = more signal; also: test concentration not given here
# [14] = MM1S cell viability effects, profiling panel, calcein-AM fluorescence, 48 h, basal (AID 1165); settings: higher = more signal;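 also: viability of MM1S multiple myeloma cells under basal unstimulated conditions; test concentration not given here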
# [15] = basal RPMI8226 viability, no added stimulus, profiling panel, cell-based, calcein-AM fluorescence, 48 h, PK04 Diversity Set (AID 1166); settings: RPMI8226 myeloma viability, higher = more signal;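 also: cells grown under basal conditions without added stimulus; test concentration not given here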
# [16] = basal HepG2 mitochondrial membrane potential changes, profiling panel, cell-based, JC-1 fluorescence, 24 h, 100 nL compound (AID 1167); settings: higher = more signal; also: test concentration not given here
# [17] = basal 3T3-L1 adipocyte mitochondrial potential changes, profiling panel, cell-based, JC-1 fluorescence, 3T3-L1 adipocytes, 24 h, 100 nL compound (AID 1168); settings: JC-1 mitochondrial fluorescence, higher = more signal, called active from +8 up or from −8 down; also: test concentration not given here
# [18] = basal RPMI8226 mitochondrial membrane potential changes, profiling panel, cell-based, JC-1 fluorescence, 24 h, 100 nL compound (AID 1169); settings: RPMI8226 myeloma, JC-1 mitochondrial potential fluorescence, higher = more signal; also: test concentration not given here
# [19] = basal MM1S mitochondrial membrane potential changes, profiling panel, cell-based, JC-1 fluorescence, 24 h, 100 nL compound (AID 1170); settings: higher = more signal; also: test concentration not given here
# [20] = A549 lung cancer cell viability effects, profiling panel, resazurin fluorescence, 24 h, PK04 Diversity Set (AID 1171); settings: higher = more signal, called active from +8 up or from −8 down; also: test concentration not given here
# Chain of NADPH oxidase 2 (Homo sapiens) (P04839 whole entry, looked up): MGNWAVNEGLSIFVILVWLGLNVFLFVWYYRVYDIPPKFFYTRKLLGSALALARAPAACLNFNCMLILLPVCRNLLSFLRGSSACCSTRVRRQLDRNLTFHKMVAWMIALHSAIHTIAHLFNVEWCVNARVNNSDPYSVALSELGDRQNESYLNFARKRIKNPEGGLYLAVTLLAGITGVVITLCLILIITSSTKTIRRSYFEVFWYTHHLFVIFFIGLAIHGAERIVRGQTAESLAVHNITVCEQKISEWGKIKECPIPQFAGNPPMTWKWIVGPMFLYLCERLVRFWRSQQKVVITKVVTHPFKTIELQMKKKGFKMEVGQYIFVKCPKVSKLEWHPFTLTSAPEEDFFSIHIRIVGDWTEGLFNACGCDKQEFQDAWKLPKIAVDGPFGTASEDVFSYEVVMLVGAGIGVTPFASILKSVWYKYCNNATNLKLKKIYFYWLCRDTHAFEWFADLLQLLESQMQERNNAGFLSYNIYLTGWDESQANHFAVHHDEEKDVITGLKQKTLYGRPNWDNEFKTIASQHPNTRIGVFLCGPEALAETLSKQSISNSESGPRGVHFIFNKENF
# Chain of NADPH oxidase 5 (Homo sapiens) (Q96PH1 whole entry, looked up): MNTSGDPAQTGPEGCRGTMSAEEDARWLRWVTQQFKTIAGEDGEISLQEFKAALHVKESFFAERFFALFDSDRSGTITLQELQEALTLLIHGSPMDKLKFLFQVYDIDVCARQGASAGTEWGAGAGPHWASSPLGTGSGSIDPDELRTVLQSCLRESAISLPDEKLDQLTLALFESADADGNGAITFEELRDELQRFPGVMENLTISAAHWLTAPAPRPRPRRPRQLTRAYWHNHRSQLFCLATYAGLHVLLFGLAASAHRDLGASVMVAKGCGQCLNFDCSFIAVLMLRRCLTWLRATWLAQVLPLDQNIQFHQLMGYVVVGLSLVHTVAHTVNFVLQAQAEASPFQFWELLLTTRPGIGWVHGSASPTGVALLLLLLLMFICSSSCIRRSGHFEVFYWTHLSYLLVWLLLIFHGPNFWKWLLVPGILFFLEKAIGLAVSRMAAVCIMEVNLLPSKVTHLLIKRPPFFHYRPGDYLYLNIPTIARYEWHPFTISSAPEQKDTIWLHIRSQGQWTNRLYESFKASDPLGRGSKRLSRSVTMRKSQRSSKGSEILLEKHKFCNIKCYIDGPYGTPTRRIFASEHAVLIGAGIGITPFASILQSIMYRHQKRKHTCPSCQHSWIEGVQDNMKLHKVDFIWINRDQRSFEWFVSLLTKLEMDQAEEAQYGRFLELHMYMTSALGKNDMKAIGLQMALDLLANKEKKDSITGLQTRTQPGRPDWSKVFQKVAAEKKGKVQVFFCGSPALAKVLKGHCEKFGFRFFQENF
# Chain of NADPH oxidase 4 (Homo sapiens) (Q9NPH5 whole entry, looked up): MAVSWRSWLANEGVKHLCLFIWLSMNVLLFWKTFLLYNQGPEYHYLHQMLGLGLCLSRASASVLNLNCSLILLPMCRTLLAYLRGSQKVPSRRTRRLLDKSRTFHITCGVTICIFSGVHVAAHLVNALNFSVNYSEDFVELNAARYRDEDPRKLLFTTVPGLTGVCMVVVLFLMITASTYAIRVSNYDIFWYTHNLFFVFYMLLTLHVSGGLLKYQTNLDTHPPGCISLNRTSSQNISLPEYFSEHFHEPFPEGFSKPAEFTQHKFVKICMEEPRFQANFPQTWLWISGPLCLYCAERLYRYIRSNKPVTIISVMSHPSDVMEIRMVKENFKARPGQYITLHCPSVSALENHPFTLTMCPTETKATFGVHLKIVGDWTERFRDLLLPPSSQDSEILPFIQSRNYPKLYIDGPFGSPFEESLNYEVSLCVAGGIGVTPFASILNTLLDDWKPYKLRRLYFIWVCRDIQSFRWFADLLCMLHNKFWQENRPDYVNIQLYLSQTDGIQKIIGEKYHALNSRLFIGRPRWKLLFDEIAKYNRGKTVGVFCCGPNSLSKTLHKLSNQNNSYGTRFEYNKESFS
SMILES,z-score [1],composite z-score [2],z-score [3],z-score [4],z-score [5],z-score [6],z-score [7],z-score [8],z-score [9],z-score [10],z-score [11],z-score [12],z-score [13],z-score [14],z-score [15],z-score [16],z-score [17],z-score [18],z-score [19],z-score [20]
CCCCCCc1nc(-c2ccc(-c3ccc(Cl)c(Cl)c3)o2)cc2c1[Si](C(C)C)(C(C)C)O[C@H]2c1ccccc1,0.321 (inactive),-0.598,0.439 (inactive),0.0435 (inactive),1.47 (inactive),0.333 (inactive),0.205,-1.24 (inactive),-1.44 (inactive),-1.49,-0.793,-0.0866,-1.08,-0.373,0.568,0.474,-0.0412 (inactive),0.278,-0.284,1.19 (inactive)
O=C1O[C@@H](c2ccccc2)[C@@H](c2ccccc2)N2[C@@H](c3ccccc3OCCO)[C@]3(C(=O)Nc4ccccc43)[C@@H](C(=O)O)[C@H]12,-0.749 (inactive),-0.518,0.749 (inactive),0.745 (inactive),-1.6 (inactive),0.761 (inactive),0.128,2.66 (inactive),0.516 (inactive),1.24,-0.796,0.266,0.045,-2.64,0.0803,0.249,-0.742 (inactive),0.649,0.554,0.362 (inactive)
[N-]=[N+]=Nc1ccccc1C[C@]1(C(=O)NCC(O)CO)N=C(c2ccc(OCCCO)cc2)O[C@H]1c1ccccc1 (stereo not given in full),-0.2 (inactive),0.027,19.9 (active),3.78 (inactive),1.64 (inactive),1.18 (inactive),-0.132,1.34 (inactive),0.567 (inactive),-1.25,-0.432,-0.281,-0.259,-1.04,-0.984,-0.571,-0.332 (inactive),-0.514,-0.283,0.381 (inactive)
CC[C@@H]1C=C(C(=O)O)[C@H](c2cccc3ccccc23)N1S(=O)(=O)c1ccc(C)cc1,-0.453 (inactive),0.0774,1.26 (inactive),1.2 (inactive),-0.129 (inactive),0.708 (inactive),-0.769,0.338 (inactive),-0.931 (inactive),0.133,-1.17,-0.101,0.338,-0.585,-0.392,-0.384,0.291 (inactive),1.17,-1.16,-0.376 (inactive)
O=C(NCc1ccccc1)[C@@H]1c2ccccc2C(=O)N(C2Cc3ccccc3C2)[C@H]1c1ccc(CO)cc1,-1.25 (inactive),0.315,3.46 (inactive),-0.627 (inactive),-0.0549 (inactive),0.353 (inactive),-0.543,-0.0422 (inactive),-1.3 (inactive),-1.41,0.365,0.363,0.291,0.0344,-1.3,1.52,-0.508 (inactive),0.0926,0.458,0.791 (inactive)
Cc1ccc(S[C@]2(C(=O)O)CC(=O)N(C(C)C)[C@@H]2c2ccc(CO)cc2)cc1,1.99 (inactive),-0.668,1.05 (inactive),-0.354 (inactive),-1.28 (inactive),-0.951 (inactive),2.66,0.149 (inactive),-0.716 (inactive),-0.877,0.716,1.07,1.19,0.266,0.535,1.36,-0.285 (inactive),0.00862,-0.317,-0.831 (inactive)
O=C(O)[C@@]1(CCS(=O)(=O)c2ccccc2)N=C(c2ccc(OCCCO)cc2)O[C@H]1c1ccccc1,0.183 (inactive),0.0458,22.6 (active),4.96 (inactive),0.178 (inactive),0.789 (inactive),-0.238,-0.333 (inactive),1.66 (inactive),1.26,-0.932,0.784,-0.258,-0.839,-1.04,0.591,-0.249 (inactive),-0.178,-0.51,0.761 (inactive)
COc1ccccc1CN1C(=O)c2ccccc2[C@@]2(Cc3ccccc3N(CCCN(C)C)C2=O)[C@@H]1c1ccc(CO)cc1,2 (inactive),-0.152,0.599 (inactive),-0.678 (inactive),-0.795 (inactive),-1.1 (inactive),2.55,-0.841 (inactive),-1.61 (inactive),1.51,-0.733,1.31,-0.655,0.229,-0.0261,0.511,-0.459 (inactive),0.00572,-0.343,-0.483 (inactive)
O=C1O[C@H](c2ccccc2)[C@H](c2ccccc2)N2[C@H]1[C@@H](C(=O)N1CCN(c3ncccn3)CC1)[C@]1(C(=O)Nc3ccc(C#CC4=CCCCC4)cc31)[C@H]2c1ccccc1OCCO,-0.544 (inactive),1.52,1.45 (inactive),0.746 (inactive),0.774 (inactive),1.03 (inactive),-0.187,1.46 (inactive),0.867 (inactive),1.01,-1.02,1.09,-0.769,-2.23,-1.72,-0.915,2.88 (inactive),-1.18,-1.01,-1.34 (inactive)
